# From PubChem BioAssay
# D2 PAM-1 – potentiates the human D2 dopamine receptor allosterically | DiscoveRx D2 beta-arrestin cells, luminescence, 90 min; 100% = 57 uM dopamine signal | potentiation, % (no concentration beside the values) | 360,000 tested, 0.23% active | AID 624464; in the data active means potentiation above about 50%; inconclusive means mostly about 30% to 49%
# Target sequence (P14416 whole entry, looked up): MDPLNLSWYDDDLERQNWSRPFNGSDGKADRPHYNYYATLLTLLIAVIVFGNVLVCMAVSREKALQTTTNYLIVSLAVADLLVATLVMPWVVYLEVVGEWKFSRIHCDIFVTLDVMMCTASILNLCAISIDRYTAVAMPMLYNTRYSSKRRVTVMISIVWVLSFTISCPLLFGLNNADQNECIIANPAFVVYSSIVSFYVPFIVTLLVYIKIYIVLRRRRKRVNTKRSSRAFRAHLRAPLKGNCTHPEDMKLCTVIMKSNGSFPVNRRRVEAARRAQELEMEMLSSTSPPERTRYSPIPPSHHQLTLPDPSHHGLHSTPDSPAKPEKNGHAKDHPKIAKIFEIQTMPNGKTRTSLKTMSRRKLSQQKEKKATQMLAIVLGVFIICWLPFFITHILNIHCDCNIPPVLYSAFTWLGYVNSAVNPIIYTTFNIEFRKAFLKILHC
#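 PathHunter beta-arrestin assay in DiscoveRx D2 cells. Compounds were added with an EC20 of dopamine (50 nM final) for 90 min at 37 deg C. Luminescence was read 1 h after detection reagent, with 57 uM dopamine as the EC100 control.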
# D2 ag-1 – human D2 receptor agonism in beta-arrestin assay; P14416; activation, % (no concentration beside the values); DiscoveRx PathHunter D2 beta-arrestin, luminescence, 90 min; 100% = 57 uM dopamine signal; 360,000 tested, 0.084% active; in the data active means activation above about 40%; inconclusive means between about 15% and that limit
#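 Agonist mode: compounds alone added to overnight-plated D2 PathHunter cells for 90 min at 37 C, with 57 uM final dopamine (EC100) defining full response. Beta-arrestin recruitment detected by chemiluminescent reagent, read after 1 h at ambient temperature.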
# D2 ag-2 – agonists of human D2 dopamine receptor | HEK293 T-REx D2 cells, calcium flux agonist mode | P14416 | 340,000 tested, 0.53% active | activation, % at 2 µM;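 active means activation over 3 SD above normal in the single-dose calcium agonist read, cut at about 30% in these data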
#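 Tetracycline-induced HEK293 T-REx cells with force-coupled D2 receptor, plated overnight at 30 C, loaded with no-wash calcium dye. After a 10 s baseline, compound was pin-added and calcium flux read kinetically for 180 s; calcium rises flagged agonists.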
# D2 PAM-2 – D2 dopamine receptor (human) potentiation; P14416; HEK293 T-REx D2, calcium flux, EC20 dopamine potentiation; potentiation, % at 10 µM; 340,000 tested, 0.34% active;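 active means potentiation over 3 SD above the plate norm, cut at about 30% in these data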
#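 Cells plated with tetracycline inducer and held overnight at 30 C; calcium dye loaded 30–90 min at room temperature; baseline taken, compound added and read 180 s; EC20 dopamine then added and read 180 s.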
# D2 antag – D2 dopamine receptor (human) antagonism; 340,000 tested, 2% active; inhibition, % at 10 µM; AID 485344; HEK293 TREx D2 cells, calcium flux, dopamine EC80; P14416; in the data active means inhibition above about 30%; inactive means below that, where a call was filed
#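 Tetracycline-induced HEK293 TREx cells expressing D2 receptor forced-coupled to calcium signalling, loaded with no-wash calcium dye. Compounds added and calcium flux read 180 s, then dopamine added at EC80 and read a further 180 s.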
# A number is an active result; . = inactive; ? = inconclusive; / = no result given. Rows were chosen to be rich in hits. Some 2.4% of all compounds tested hit in one or more screens of this group.
SMILES,D2 PAM-1,D2 ag-1,D2 ag-2,D2 PAM-2,D2 antag
COc1ccccc1CNC(=O)CSc1nnc(C)c2c(C)n(-c3ccccc3)nc12,/,/,.,.,/
Cc1ccc(SCCC(=O)NCc2ccco2)cc1,.,.,.,35,.
COCCN1C(=O)/C(=C/c2ccc(N3CCCC3)cc2)SC1=S,.,.,41.1,.,.
CCn1c(COc2ccccc2)nnc1SCC(=O)c1cccc([N+](=O)[O-])c1,.,.,.,35,.
Cc1ccc(C(=O)N2CCn3c(C)ccc3C2C)cc1 (stereo not drawn),.,.,.,.,.
COc1ccccc1NC(=S)NNC(=O)c1nn(C)c(C)c1Br,.,.,.,.,.
Cc1c(C(=O)NCCN(C)C)oc2ccc(S(=O)(=O)N3CCC4(CC3)OCCO4)cc12,.,.,.,/,33
CCN(CC)CCCNC(=O)c1ccccc1NC(=O)C1=CSCCO1,.,.,/,/,/
COc1ccc(CC(=O)Nc2cc(S(=O)(=O)N3CCCCC3)ccc2C)cc1,.,.,.,.,31
COc1ccc2oc(C(=O)OCC(=O)N3CCCCC3)c(C)c2c1,.,.,.,.,31.3
COc1ccc(Cn2c(C3CCCCC3)nc3c(c(=O)c4ccccc4n3C)c2=O)cc1,.,.,.,.,41.9
CN1CCN(S(=O)(=O)c2ccc(Oc3ccc(Br)cc3F)nc2)CC1,.,.,.,.,34
CNC(=S)N1CCN(c2ccc(Cl)c(Cl)c2)CC1,.,.,.,.,.
CC1(C(=O)NCCC(F)(F)F)Cc2c(-c3cccc(C(N)=O)c3)ccnc2O1 (stereo not drawn),.,.,/,/,/
Cc1nc2ccccc2c(=O)n1CCCO,.,.,.,.,32
COc1ccc(N=Nc2nc3ccc(Br)cc3n2C)cc1,.,.,.,33,.
Cc1cccc(N2CCN(C(=O)CCn3c(=O)[nH]c4ccsc4c3=O)CC2C)c1 (stereo not drawn),?,56,.,.,.
CCSC1=N/C(=C\c2ccc(OC)cc2)C(=O)N1,.,.,.,.,.
COc1ccc(CN(C)CCCn2cnc(C(=O)Nc3ccc(C)c(C)c3)n2)cc1OC,/,.,/,/,/
CCN1C(=O)OC2(CCCCC2)C1(C)O (stereo not drawn),/,/,.,41,.
COc1ccccc1NS(=O)(=O)c1cccc2cccnc12,.,.,.,.,31
Cc1ccc(-n2cccn2)c(CN2CCCC(C(=O)c3sccc3C)C2)c1 (stereo not drawn),.,.,.,.,72.6
Cc1cccc(Cc2c(C)nc3nc(SCC(=O)O)nn3c2C)c1,.,.,.,47,.
C[C@H](CS)C(=O)N1CCC[C@H]1C(=O)O,.,.,.,.,30.0
COc1ccc(S(=O)(=O)NCCCO)cc1-c1nnc2c3ccccc3c(C)nn12,/,/,.,.,/
SMILES,D2 PAM-1,D2 ag-1,D2 ag-2,D2 PAM-2,D2 antag
Cc1ncoc1C(=O)N1CCc2c([nH]c3ccccc23)C1C1CCCCC1 (stereo not drawn),.,.,.,.,.
CSc1ccc(/C=C(/Sc2nnc(-c3ccccc3)o2)C(=O)O)cc1,.,.,.,.,.
CCc1cccc(C)c1NC(=O)CSc1nc(C)c(C)o1,.,.,.,.,.
Cc1ccccc1C(=O)N1CCC(C(=O)N(CC(C)C)c2c(N)n(CC(C)C)c(=O)[nH]c2=O)CC1,.,.,.,.,.
Cc1ccc(C)c(OCC(=O)N(Cc2nnc(-c3ccccc3Cl)o2)C2CC2)c1,.,.,.,.,33.4
O=C(N/N=C/c1cn[nH]c1-c1ccccc1)c1ccco1,.,.,.,.,.
COc1cccc(C(=O)O/N=C(\N)c2ccccn2)c1,55,.,.,.,.
CC(=O)Nc1ccc(NC(=O)Cc2ccc(S(=O)(=O)N3CCCCC3)cc2)cc1,.,.,.,.,.
Cc1ccc(S(=O)(=O)N(C)c2ccc(OC(=O)CN3C(=O)NC4(CCCC4)C3=O)cc2)cc1C,.,.,.,.,.
CCOc1cc(/C=N\Nc2nc(Nc3ccccc3)nc(N3CCOCC3)n2)ccc1OC(=O)c1ccco1,65,?,/,/,/
O=C(NCc1ccccc1Cl)c1ccc2nc([C@H]3C[C@H](O)[C@@H](CO)O3)[nH]c2c1,.,.,/,/,/
COc1ccc(CCNC(=O)[C@H](C)NC(=O)N2CCn3c2nc2ccccc23)cc1OC,.,.,.,.,37.2
O=C(COC(=O)/C=C/c1ccc(Cl)cc1)Nc1ccccc1,.,.,.,41,.
C=CCOC(=O)C1=C(C)OC(N)=C(C#N)C1c1c(C)nn(-c2ccccc2)c1Cl (stereo not drawn),.,.,.,.,44
Cc1cc(NC(=O)CCCSc2nc(-c3ccco3)cc(C(F)(F)F)n2)n(-c2ccccc2)n1,.,.,.,33,.
CN(C)c1nc(SCC(=O)Nc2ccccc2)nc(N2CCOCC2)n1,.,.,.,.,31
O=C(CCCn1c(=O)[nH]c2ccccc2c1=O)NC1CCCCCC1,.,.,.,.,.
Cc1ccc(CN2CCN(Cc3ccc(-n4cccn4)cc3)CC2CCO)cc1 (stereo not drawn),.,.,.,.,.
CC(C)(C)c1ccc(S(=O)(=O)NC(=O)C2(C)CCN2C(=O)Cc2cccc3ccccc23)cc1 (stereo not drawn),.,.,/,/,/
Cc1[nH]oc(=O)c1N=Nc1ccccc1,57.2,.,.,.,.
CN(C(=O)c1cc2c(s1)-c1ccc(Cl)cc1SC2)c1cccc(C(F)(F)F)c1,/,/,.,.,/
Nc1nc(N)c2c(ccc3nccc32)[nH]1,52.2,.,.,.,.
c1ccc(-c2cc3nc(NCC4CC4)nc(NCC4CCCCC4)c3s2)cc1,.,41,/,/,/
O=C(CCN1CCCC1)Nc1ccccc1,.,.,.,.,.
COc1cc(S(=O)(=O)N2CCC(c3nc4ccccc4s3)CC2)ccc1S(=O)(=O)N1CC(C)CC(C)C1 (stereo not drawn),.,.,.,34,.
SMILES,D2 PAM-1,D2 ag-1,D2 ag-2,D2 PAM-2,D2 antag
O=C(Nc1cccc(/C=C/c2ccccn2)c1)c1ccc(-n2cncn2)c([N+](=O)[O-])c1,63,.,.,.,.
Cc1cccc(/C(N)=N/OC(=O)c2ccc(F)cc2)c1,.,.,.,.,.
Cc1cc(C)c(NC(=O)CCCn2c(=O)oc3ccccc32)c(C)c1,.,.,.,.,33
CN1C(=O)S/C(=C\c2ccc(-n3cncn3)cc2)C1=O,.,.,.,.,.
COc1ccc(N2C(=O)CCC2=O)cc1,.,.,.,.,34
COc1cc(-c2cc(=O)c3c(O)c(OC)c(OC)c(O)c3o2)ccc1O,88,.,.,.,.
CN1CCN(C(c2cccc(Cl)c2)c2ccccc2Cl)CC1 (stereo not drawn),.,.,.,.,83
CC(=O)N1CCN(C(=O)COC(=O)/C=C/c2ccccc2[N+](=O)[O-])CC1,.,.,/,/,/
